Our source for the z-score values is PubChem BioAssay.

Activity calls are given as the source filed them.

This assay can be described thus: JC-1 mitochondrial signal, unstimulated adipocytes – cell-based, JC-1 fluorescence, 3T3-L1 adipocytes, 24 h, 100 nL compound, profiling panel (AID 1168). Also: test concentration not given here. Conditions: JC-1 mitochondrial fluorescence, higher = more signal, called active from +8 up or from −8 down.
For `COC(=O)[C@H](C)NC(=O)CCC1CC(OC(=O)NCc2cccc3ccccc23)CC2(CCCC(COC(=O)NCc3ccccc3)O2)O1` (stereo partly specified), the z-score was 0.818 (inactive).

Consider `O=C1CCCC=C1C(O)C1CCCCC1` (stereo unspecified), for which the z-score is -1.15 (inactive).

Regarding `COc1ccc(COC(=O)NN=C2C[C@@H](O)[C@@H](O)[C@@H]3[C@@H]4C(=O)N(Cc5ccccc5)C(=O)[C@@H]4CC[C@@H]23)cc1`, the z-score is -0.289 (inactive).

With `CO[C@H]1COC(=O)CC=C[C@H](C)[C@H](OC)COC(=O)[C@@H](C)NC(=O)CC=C[C@@H]1C`, the z-score is -0.557 (inactive).

Regarding `CC(C)CON=C1[C@H]2CCn3c(=O)n(C)c(=O)n3[C@H]2[C@H](O)[C@@H]2O[C@H]12`, the z-score is -0.444 (inactive).

In the case of `CCOC(=O)CCN1C(=O)[C@H]2[C@H]3[C@H](O)[C@H](O)CC(=NOCC=C(C)CCC=C(C)C)[C@@H]3CC[C@H]2C1=O`, the z-score was -0.204 (inactive).

Consider `CC[C@@H](c1ccccc1)n1c(=O)n2n(c1=O)[C@H]1[C@H](O)[C@@H]3O[C@@H]3C(=NOCc3ccccc3)[C@H]1CC2`, for which the z-score is -0.327 (inactive).

Turning to `CC(CCN1CCCc2nc(C)c(C)cc21)=NO[C@@H](C)c1cn([C@H](CO)Cc2ccccc2)nn1`, the z-score was 0.733 (inactive).

As to `COC(=O)[C@H](C)NC(=O)CCC1CC(OC(=O)NCCc2ccc(F)cc2)CC2(CCCC(COC(=O)NCC3CCCCC3)O2)O1` (stereo partly specified), the z-score was 0.497 (inactive).

Consider `CCOC(=O)[C@H](Cc1ccccc1)NC(=O)CCC1CC(OC(=O)NCc2ccc3c(c2)OCO3)CC2(CCCC(COC(=O)NCCCN3CCCC3=O)O2)O1` (stereo partly specified), for which the z-score is -0.654 (inactive).

For `CC(CCC(=O)OC[C@H]1O[C@H](C#Cc2ccccc2)C=C[C@@H]1Oc1ccc(C)cc1)=NOC[C@@H](C)[C@H](OCc1ccccc1)C(C)C`, the z-score was -1.77 (inactive).

For the compound `CCN1C(=O)[C@H]2[C@H]3[C@H](O)[C@H](O)CC(=NOC[C@@H](O)[C@H]4O[C@@H]5OC(C)(C)O[C@@H]5[C@H]4O)[C@@H]3CC[C@H]2C1=O`, the z-score was 0.141 (inactive).

Consider `CC(C)CON=C1C[C@@H](O)[C@@H](O)[C@@H]2[C@@H]3C(=O)N(Cc4ccc5c(c4)OCO5)C(=O)[C@@H]3CC[C@@H]12`, for which the z-score was 0.115 (inactive).

For `C=CC[C@@H]1C=C[C@H](ON=C2C[C@@H](O)[C@@H](O)[C@@H]3[C@@H]4C(=O)N(CC)C(=O)[C@@H]4CC[C@@H]23)[C@@H](CO)O1`, the z-score is 0.265 (inactive).

`CO[C@H]1COC(=O)CCC[C@H](C)[C@H](OC)COC(=O)CC=C[C@@H]1C`: the z-score was -1.7 (inactive).

For `COc1ccc2c(c1)O[C@@H](c1cccc(C(F)(F)F)c1)[C@H](O)C2=O`, the z-score was 0.0155 (inactive).

On to `CC(CCN1CCCc2nc(C)c(C)cc21)=NOC[C@@H](O)COCc1ccco1`, for which the z-score is -0.126 (inactive).

As to `CCN1C(=O)[C@H]2[C@H]3[C@H](O)[C@H](O)CC(=NO[C@@H]4O[C@H](CO)[C@@H](O)[C@H](O)[C@H]4O)[C@H]3CC[C@H]2C1=O`, the z-score is -1.21 (inactive).

Turning to `CCOC(=O)[C@H](CC(C)C)NC(=O)CCC1CC(OC(=O)NCc2ccc3c(c2)OCO3)CC2(CCCC(COC(=O)NCCOc3ccccc3)O2)O1` (stereo partly specified), the z-score is 0.278 (inactive).

With `O=C1C2=CC[C@H]3C(=O)N(c4ccc(F)cc4F)C(=O)[C@H]3[C@H]2[C@H](O)[C@@H]2O[C@H]12`, the z-score was -0.191 (inactive).

As to `CC(=O)OC[C@H]1O[C@H](C#CCCc2ccccc2)C=C[C@@H]1OC(C)=O`, the z-score is -0.282 (inactive).

On to `CC(C)=NOC(C)CN1CCCc2nc(C)c(C)cc21` (stereo unspecified), for which the z-score was -0.24 (inactive).

Regarding `COC(=O)[C@H](C)NC(=O)CCC1CC(OC(=O)NCc2cccc3ccccc23)CC2(CCCC(COC(=O)NCCOc3ccccc3)O2)O1` (stereo partly specified), the z-score is -0.198 (inactive).

As for `C[C@@H]1CC[C@@H](C(=O)O)N[C@H]1c1cccc(N2CCOCC2)c1`, the z-score is 0.631 (inactive).

Regarding `COC(=O)[C@@H]1CC[C@H](C)[C@@H](c2ccc(Br)cc2)N1C[C@H](O)CN=[N+]=[N-]`, the z-score was -0.416 (inactive).

Consider `CCOC(=O)[C@H](Cc1ccccc1)NC(=O)CCC1CC(OC(=O)NCCc2ccc(F)cc2)CC2(CCCC(COC(=O)NCc3cccc(C(F)(F)F)c3)O2)O1` (stereo partly specified), for which the z-score is -0.306 (inactive).

For the compound `COc1cccc([C@H]2Oc3ccc(OC)cc3C(=NOCC[C@@H]3C=C[C@H](OC(C)=O)[C@@H](COC(C)=O)O3)[C@@H]2O)c1`, the z-score is -1.16 (inactive).

On to `CC(=O)OC[C@H]1O[C@H](CC=NO[C@@H](C)c2cc(-c3c(C)cc(C)cc3C)no2)C=C[C@@H]1OC(C)=O`, for which the z-score was -0.845 (inactive).

With `CCOC(=O)NN=C1C[C@@H](O)[C@@H](O)[C@@H]2[C@@H]3C(=O)N(c4ccc(F)cc4F)C(=O)[C@@H]3CC[C@H]12`, the z-score is -0.734 (inactive).

On to `O=C1[C@H]2[C@H]3[C@H](O)[C@H](O)CC(=NO[C@@H]4O[C@H](CO)[C@@H](O)[C@H](O)[C@H]4O)[C@H]3CC[C@H]2C(=O)N1C[C@@H]1CCCO1`, for which the z-score was 0.572 (inactive).

As to `CCOC(=O)[C@H](Cc1ccccc1)NC(=O)CCC1CC(OC(=O)NCCc2ccc(F)cc2)CC2(CCCC(COC(=O)NCCC(C)C)O2)O1` (stereo partly specified), the z-score was 0.232 (inactive).

Turning to `CO[C@H]1COC(=O)[C@H](C)COC(=O)[C@@H](OCc2ccccc2)C=C[C@@H]1C`, the z-score was 0.308 (inactive).

In the case of `O=C1[C@H]2[C@H]3[C@H](O)[C@H](O)CC(=NOC[C@@H](O)COCc4ccco4)[C@@H]3CC[C@H]2C(=O)N1Cc1ccccc1`, the z-score is -0.278 (inactive).

In the case of `CC(C)=CCCC(C)=CCON=C1C[C@@H](O)[C@@H](O)[C@@H]2[C@@H]3C(=O)N(Cc4ccc5c(c4)OCO5)C(=O)[C@@H]3CC[C@H]12`, the z-score is -0.412 (inactive).

On to `COC(=O)[C@H](C)NC(=O)CC=C[C@@H](C)[C@@H]1C=C[C@H](O)[C@@H](CO)O1`, for which the z-score is -1.04 (inactive).

In the case of `COc1ccc(COC(=O)NN=C2C[C@@H](O)[C@@H](O)[C@@H]3[C@@H]4C(=O)N(C[C@@H]5CCCO5)C(=O)[C@@H]4CC[C@@H]23)cc1`, the z-score was 0.658 (inactive).
